Compound activity from PubChem BioAssay.
A3G deaminase = APOBEC3G DNA deaminase inhibitors, primary screen, biochemical, fluorescence, single-stranded DNA substrate, uHTS; DNA dC->dU-editing enzyme APOBEC-3G (Homo sapiens), Q9HC16; recombinant A3G, ssDNA deamination FAM/TAMRA fluorescence; inhibition, % at 20 µM; hit rate 0.28% among 330,000; AID 493012, 2011;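 active = inhibition of at least 40% at 20 µM, with no more than 30% in the related APOBEC3A deaminase screen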;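 note: plate controls were DMSO wells with A3G for no effect and wells lacking A3G enzyme for full effect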
Target sequence (Q9HC16 whole entry, looked up): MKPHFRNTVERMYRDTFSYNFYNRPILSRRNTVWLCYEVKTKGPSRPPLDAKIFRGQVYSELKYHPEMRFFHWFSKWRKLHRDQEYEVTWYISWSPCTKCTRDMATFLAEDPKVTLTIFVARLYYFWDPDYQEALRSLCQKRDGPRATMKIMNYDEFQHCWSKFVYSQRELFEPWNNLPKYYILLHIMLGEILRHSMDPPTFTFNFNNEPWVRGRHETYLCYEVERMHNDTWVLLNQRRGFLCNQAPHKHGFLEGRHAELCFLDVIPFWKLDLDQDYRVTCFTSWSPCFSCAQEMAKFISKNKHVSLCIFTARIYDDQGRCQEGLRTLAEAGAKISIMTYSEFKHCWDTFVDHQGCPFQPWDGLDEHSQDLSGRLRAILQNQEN
PfM18AAP inh-1 = PfM18AAP inhibitors, malaria aminopeptidase, primary screen, biochemical, QFRET, recombinant enzyme; M18 aspartyl aminopeptidase (Plasmodium falciparum 3D7); inhibition, % at 7.35 µM; H-Glu-NHMec fluorogenic cleavage; AID 1822, 2009; hit rate 1.2% among 290,000;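 active = inhibition above the campaign mean inhibition over all tested compounds plus 3 SD, cut at about 28% in these data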;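 note: 0% = plate median of test compound wells and 100% = 2 mM ZnCl2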
CendR NRP1 mod = modulators of CendR peptide binding to NRP-1, primary screen, biochemical, fluorescence polarization, uHTS | hit rate 0.85% among 360,000 | inhibition, % at 25 µM | FAM-RPARPAR peptide binding to NRP-1 | Neuropilin-1 (Homo sapiens), O14786;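 active = inhibition or corrected inhibition above about 18%, plus a signal ratio from 0.5 to 1.5, limit read from the data, passing the limit was not always enough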
ALR inh = inhibitors of human ALR sulfhydryl oxidase, primary screen, biochemical, H2O2 detection, HRP-luminol luminescence, single point | FAD-linked sulfhydryl oxidase ALR (Homo sapiens), P55789 | purified ALR, DTT oxidation | inhibition, % (test concentration not listed) | hit rate 3.8% among 290,000;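 active = mean replicate inhibition above about 79%, with every replicate also reaching it, limit read from the data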
CR mimetic SO = reduction of superoxide in aged yeast, primary screen, HTS. AID 2690, 2010. superoxide response (% of plate mean), % at 10 µM. S. cerevisiae aged cells, superoxide DHE fluorescence; active compounds read low. hit rate 0.18% among 330,000;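 active = superoxide response under a set limit, about three screen SD below normal, cut at about 65% in these data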;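 note: yeast aged for seven days with compound at 30 °C before DHE staining; 100% = average MFI of all compound-treated wells on the plate with controls excluded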
APOBEC3A inh = APOBEC3A ssDNA deaminase inhibitors, primary screen, selectivity assay for APOBEC3G inhibitor project, biochemical, FAM/TAMRA oligo cleavage fluorescence; AID 493011, 2011; inhibition, % at 20 µM; DNA dC->dU-editing enzyme APOBEC-3A (Homo sapiens), P31941; hit rate 0.41% among 330,000; recombinant A3A, FAM/TAMRA ssDNA deamination fluorescence;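 active = at least 40% inhibition at 20 µM here, with at most 30% in a related deaminase screen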;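 note: plate controls were A3A with DMSO for no effect and wells lacking A3A enzyme for full effect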
Target sequence (P31941 whole entry, looked up): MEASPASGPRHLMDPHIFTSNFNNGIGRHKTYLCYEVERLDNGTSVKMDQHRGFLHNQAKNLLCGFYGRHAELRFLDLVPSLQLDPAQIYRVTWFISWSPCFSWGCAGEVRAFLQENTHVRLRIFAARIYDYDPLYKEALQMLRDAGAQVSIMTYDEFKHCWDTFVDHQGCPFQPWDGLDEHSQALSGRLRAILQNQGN
PfM18AAP inh-2 = PfM18AAP inhibitors, malaria aminopeptidase, confirmation, biochemical, QFRET, recombinant enzyme, triplicate. shares compounds with PfM18AAP inh-1. H-Glu-NHMec fluorogenic cleavage. inhibition, % at 7.35 µM. hit rate 28% among 2,400. AID 2170, 2009;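 active = mean inhibition over replicate wells above the hit cutoff set for the earlier primary screen, cut at about 29% in these data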;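 note: 0% = median of test compound wells and 100% = 2 mM ZnCl2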
CTSL1 confirm = cathepsin L1 inhibitors, retest, confirmation, counter-screen for PFM18AAP inhibitor project, biochemical, QFRET, triplicate. shares compounds with PfM18AAP inh-1. purified cathepsin L1, Z-Leu-Arg-MCA fluorescence. inhibition, % at 5.96 µM. 2,400 tested, under 10 active. AID 2178, 2009;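 active = average inhibition across replicates above the hit cutoff set in the earlier primary screen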;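 note: 0% = median of test compound wells and 100% = Z-Phe-Ala-diazomethylketone 1 µM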
Active calls of the source: *; ? = inconclusive; · = no result shown. Most compounds without a hit are left out; they make up all but 5.2% or so of the library.

SMILES	A3G deaminase	PfM18AAP inh-1	CendR NRP1 mod	ALR inh	CR mimetic SO	APOBEC3A inh	PfM18AAP inh-2	CTSL1 confirm
Cc1ccc(S(=O)(=O)/N=C2\C=C(NS(=O)(=O)c3ccccc3)C(=O)c3ccccc32)c(C)c1	·	·	20	·	·	·	·	·
CNc1nc(NN)nc(Nc2ccccc2)n1	-4	33*	-3	0	106	-4	4	1
NNC(=O)CSCc1ccc(Cl)cc1Cl	-7	-3	-5	?	88	-3	·	·
NC(=O)NNc1ncc(C(F)(F)F)cc1Cl	-5	45*	8	?	102	-1	36*	-5
N#C/C(C(=O)N1CCOCC1)=C1\Nc2ccccc2S1	-5	4	-4	?	95	-3	·	·
CCc1cccc2c(C(=O)C(NCCOC)c3ccccc3)c[nH]c12 (stereo not drawn)	-5	9	7	-1	92	1	·	·
O=[N+]([O-])c1ccc(Nc2nc(N/N=C/c3cccc(F)c3)nc(N3CCCC3)n2)cc1	-6	44*	2	-1	112	-3	-35	0
CCN(CC)c1ccc(/C=N/N2CCN(Cc3ccccc3Cl)CC2)cc1	-5	8	7	60	95	-6	·	·
CCOC(=O)N1CCN(S(=O)(=O)c2ccc(C(=O)NNc3nc4cc(C)cc(C)c4s3)cc2)CC1	-1	15	-8	2	110	-1	·	·
Cc1ncc(CO)c(/C=N/NC(=O)c2cc(O)c(O)c(O)c2)c1O	·	58*	·	·	·	·	36*	-4
CCn1c(SCC(=O)Nc2ccccc2F)nnc1-c1cnccn1	2	-1	4	-13	97	-2	·	·
CCOCCc1nn2c(=O)cc(CSCC(=O)Nc3ccc(OC)cc3)nc2s1	0	-17	6	-3	100	-4	·	·
CCCCOc1ccc(/C=c2\sc3ncnn3c2=O)cc1	-2	76*	20*	31	103	-1	4	-1
CCC(C(=O)Nc1cccc(C(F)(F)F)c1)c1ccccc1 (stereo not drawn)	-3	20	0	3	103	-3	·	·
Cc1ccc(S(=O)(=O)Nc2ccc(S(=O)(=O)Nc3ncccn3)cc2)cc1	-3	4	-2	-13	98	1	·	·
COc1ccccc1OCC(=O)OCC(=O)NC1CCCCC1	1	·	0	-5	110	5	·	·
CC(C)C(C(=O)Nc1ncn[nH]1)N1C(=O)c2ccccc2C1=O (stereo not drawn)	-9	40*	-6	-3	89	-6	56*	5
O=C(COc1ccc2ccccc2c1Br)Nn1cnnc1	-3	56*	6	-35	99	-2	37*	-2
O=C(NNC(=O)c1ccccc1Cl)c1ccccc1Cl	-5	1	15	-7	112	-3	·	·
COC(=O)c1ccc(NS(=O)(=O)c2ccc(Cl)cc2)o1	-1	6	-1	15	113	4	·	·
CC(=O)C[C@H](O)CC(=O)[C@H]1OC(=O)CCCCCc2ccccc21	-6	·	8	·	101	31	·	·
Cc1ccccc1NC(=O)c1sc2nc(N3CCOCC3)c3c(c2c1N)CCCC3	20	41*	33*	-10	122	-3	26	3
O=C(CCC1N=C2c3ccccc3N=C(SCc3ccc(F)cc3)N2C1=O)NCc1ccco1 (stereo not drawn)	1	-1	13	-24	91	1	·	·
NNC(=S)Nc1cc(S(=O)(=O)N2CCOCC2)ccc1N1CCOCC1	-3	40*	1	11	101	-3	14	-8
COc1ccc(C)cc1NC(=O)Nn1cnnc1	-6	62*	-4	-28	90	-1	56*	-2
SMILES	A3G deaminase	PfM18AAP inh-1	CendR NRP1 mod	ALR inh	CR mimetic SO	APOBEC3A inh	PfM18AAP inh-2	CTSL1 confirm
CCOc1ccc(CN2CCNC(=O)C2CC(=O)NCCc2cnccn2)cc1 (stereo not drawn)	-3	-12	6	-3	95	-1	·	·
Cc1ccc2nc(N3CCN(c4ccccc4)CC3)c(C=O)c(=O)n2c1	27	-4	5	1	122	-4	·	·
CCOc1ccc(CCNC(=O)c2nnn(CC(=O)Nc3ccccc3C)c2N)cc1OCC	4	10	-16	0	69	3	·	·
Cc1nc(N2C(=O)C(=O)/C(=C(/O)c3ccccc3)C2c2ccco2)sc1C (stereo not drawn)	5	38*	-6	0	107	6	-29	2
Cc1ccc(Nc2nc(N)c([N+](=O)[O-])c(N3CCCC(C)C3)n2)cc1C (stereo not drawn)	-5	-12	21	-3	117	2	·	·
CCOC(=O)CNC(=O)/C=C/c1ccc2c(c1)OCO2	-5	2	10	-2	98	-2	·	·
COCCNc1nc(N2CCCCC2)c2cnn(C)c2n1	-6	1	-2	-2	78	-2	·	·
COc1cc(CN2CCNC(=O)C2CC(=O)NCCC2=CCCCC2)cc(OC)c1 (stereo not drawn)	-7	-11	2	-8	92	-6	·	·
Cc1ccc(S(=O)(=O)N2CCCCC2)cc1NC(=O)COc1ccccc1	-1	·	14	4	103	2	·	·
CCCCn1c(-c2ccoc2C)n[nH]c1=S	36	22	1	30	78	0	·	·
O=[N+]([O-])/C(C(Cl)=C(Cl)Cl)=C(\Nc1ccc(F)cc1)n1cncn1	34	81*	·	96*	117	-4	79*	8
COc1ccc(C(=O)Nc2ccc(/C(C)=N/NC(=O)c3ccccc3O)cc2)cc1OC	-3	37*	6	·	98	3	-52	9
O=C(CSc1ncnc2ccccc12)NCCc1ccccc1	-2	-9	-6	1	88	5	·	·
CCn1c(CSc2ncn[nH]2)nc2cc(C(=O)O)ccc21	0	48*	9	·	108	6	9	6
Cc1cc(OCC(=O)Nn2cnnc2)c(C)cc1Br	-4	46*	-2	-2	94	2	55*	-2
